This is an account of results in the supplement of paper PMC12024424.

Structures can show the parent of a compound that is named as a salt.

The assay has as its system Staphylococcus aureus Sa2 (MRSA, cystic fibrosis isolate). Kind of assay: growth reduction vs untreated control (viable cell count); higher = stronger antibacterial activity; extreme values may be limits of the assay. The settings on record: 0.1 mM; 24 h. The protocol: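 Single-dose screen of the MedChem Express Drug Repurposing Library (0.1 mM, 1% DMSO) against planktonic MRSA S. aureus Sa2 (CF isolate) in TSB in 96-well plates, 37 °C aerobic, 24 h. Assays were run in triplicate and repeated twice.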
Consider `O=C(NCC12CC3CC(CC(C3)C1)C2)c1cc(CCCNCCCO)ccc1Cl` [AZD9056 (hydrochloride)], for which the growth reduction was determined as 100%.

`Cc1ccc(NC(=O)C2(c3ccc4c(c3)OC(F)(F)O4)CC2)nc1-c1cccc(C(=O)O)c1` [Lumacaftor] came in with a growth reduction of 96%.

The compound `CC1(C)CC[C@]2(NC(=O)C(C)(F)F)CC[C@]3(C)[C@H](C(=O)C=C4[C@@]5(C)C=C(C#N)C(=O)C(C)(C)[C@@H]5CC[C@]43C)[C@@H]2C1` [Omaveloxolone] had a growth reduction of 100%.

`C=CC(N)CCC(=O)O` (stereo not given) [Vigabatrin (hydrochloride)] had a growth reduction of 100%.

`CCCCCCCC/C=C/CCCCCCCC(=O)OC[C@H]1O[C@@H](n2ccc(N)nc2=O)C(F)(F)[C@@H]1O` [Gemcitabine (elaidate)] displayed a growth reduction of 100%.

`CN(Cc1cnc2nc(N)nc(N)c2n1)c1ccc(C(=O)N[C@@H](CCC(=O)O)C(=O)O)cc1` [Methotrexate] showed a growth reduction of 95%.

On to `Fc1ccc2c(CCNCc3cccc(OCC(F)(F)C(F)F)c3)c[nH]c2c1` [Idalopirdine Hydrochloride], for which the growth reduction is 100%.

Compound `COc1cc(NCc2ccc3nc(N)nc(N)c3c2C)cc(OC)c1OC` [Trimetrexate] came in with a growth reduction of 100%.

`CNC(=O)c1cc(Oc2ccc(NC(=O)Nc3ccc(Cl)c(C(F)(F)F)c3)c(F)c2)ccn1` [Regorafenib (monohydrate)] registered a growth reduction of 98%.

Compound `CC1=C(C)C(=O)C(CCCCCCCCCC[P+](c2ccccc2)(c2ccccc2)c2ccccc2)=CC1=O` [Visomitin] gave a growth reduction of 100%.

With `Oc1c(Cl)cc(Cl)cc1Sc1cc(Cl)cc(Cl)c1O` [Bithionol], the growth reduction came out at 100%.

In the case of `O=C(O)C1(c2ccc(-c3ccc(Cl)c(Cl)c3)c(F)c2)CC1` [Itanapraced], the growth reduction is 100%.

The compound `C=C[C@@H]1C[C@]1(NC(=O)[C@@H]1C[C@@H]2CN1C(=O)[C@H](C(C)(C)C)NC(=O)O[C@@H]1C[C@H]1CCCCCc1nc3ccc(OC)cc3nc1O2)C(=O)NS(=O)(=O)C1CC1` [Grazoprevir hydrate] had a growth reduction of 100%.

For `CN1C(=O)[C@@H](NC(=O)c2n[nH]c(Cc3ccccc3)n2)COc2ccccc21`, the growth reduction came to 90%.

Compound `CC(C)OC(=O)CCC/C=C\C[C@@H]1[C@@H](/C=C/[C@@H](O)COc2cccc(C(F)(F)F)c2)[C@H](O)C[C@@H]1O` [Travoprost] registered a growth reduction of 100%.

Regarding `Fc1ccc(C(c2ccc(F)cc2)N2CCN(C/C=C/c3ccccc3)CC2)cc1` [Flunarizine (dihydrochloride)], the growth reduction came to 98%.

The compound `COCCN1CCC(N(Cc2ccc(-c3ccc(C(F)(F)F)cc3)cc2)C(=O)Cn2c(SCc3cccc(F)c3F)cc(=O)c3ccccc32)CC1` [Rilapladib] had a growth reduction of 100%.

The compound `COc1cc2c(Oc3ccc(NC(=O)C4(C(=O)Nc5ccc(F)cc5)CC4)cc3F)ccnc2cc1OCCCN1CCOCC1` [Foretinib] gave a growth reduction of 99%.

Compound `CCOC(=O)Nc1ccc(NCc2ccc(F)cc2)nc1N` [Flupirtine (Maleate)] gave a growth reduction of 96%.

For `COCC[n+]1c2c(n(Cc3cnccn3)c1C)C(=O)c1ccccc1C2=O` [Sepantronium (bromide)], the growth reduction came to 100%.

On to `CC(C)(C)OC(=O)N[C@H]1CCCCC/C=C\[C@@H]2C[C@@]2(C(=O)NS(=O)(=O)C2CC2)NC(=O)[C@@H]2C[C@@H](OC(=O)N3Cc4cccc(F)c4C3)CN2C1=O` [Danoprevir], for which the growth reduction is 100%.

`O=C(O)Cc1ccccc1Nc1c(Cl)cccc1Cl` [Diclofenac] gave a growth reduction of 100%.

Compound `O=C(OCC(O)CO)c1ccccc1Nc1ccnc2cc(Cl)ccc12` (stereo not given) [Glafenine] returned a growth reduction of 100%.

Regarding `Cc1cc(-c2nc(CN3CCNCC3)no2)cc2c1C(=O)N(Cc1ccc(OC(F)(F)F)cc1)C2`, the growth reduction is 100%.

In turn, `C=CC(=O)Nc1cccc(Oc2nc(Nc3ccc(N4CCN(C)CC4)c(F)c3)nc3[nH]ccc23)c1` [Avitinib (maleate)] came in with a growth reduction of 99%.

In turn, `Cc1nc2sccn2c(=O)c1CCN1CCC(=C(c2ccc(F)cc2)c2ccc(F)cc2)CC1` [Ritanserin] yielded a growth reduction of 100%.

Compound `CCCCCCCCCCCC[N+](C)(C)CCOc1ccccc1` [Domiphen (bromide)] gave a growth reduction of 100%.

As to `CC1(C)CCC(C)(C)c2cc(Cn3cccn3)c(/C=C/c3ccc(C(=O)O)cc3)cc21` [Palovarotene], the growth reduction was 100%.

Consider `O=c1ccc2ccc(O)c(O)c2o1` [Daphnetin], for which the growth reduction is 98%.

`C1CCC(C(CC2CCCCN2)C2CCCCC2)CC1` (stereo not given) [Perhexiline maleate] had a growth reduction of 100%.

In the case of `N#Cc1ccc(Oc2ccc3c(c2)COB3O)cc1` [Crisaborole], the growth reduction worked out at 100%.

`Cc1cc(Nc2ncc(Cl)c(Nc3ccccc3S(=O)(=O)C(C)C)n2)c(OC(C)C)cc1C1CCNCC1` [Ceritinib] registered a growth reduction of 100%.

Take `CN(C(=O)CN(CCO)CC(=O)N(C)C(C)(C)Cc1ccccc1)C(C)(C)Cc1ccccc1` [Oxethazaine]: the growth reduction worked out at 100%.

Compound `CC/C(=C(/CC)c1ccc(O)cc1)c1ccc(O)cc1` [Diethylstilbestrol] gave a growth reduction of 100%.

`C[C@H](CCC(=O)O)[C@H]1CC[C@H]2[C@@H]3CC[C@@H]4C[C@H](O)CC[C@]4(C)[C@H]3C[C@H](O)[C@]12C` [Deoxycholic acid] gave a growth reduction of 100%.

The compound `COc1cc([C@@H]2c3cc4c(cc3[C@@H](O[C@@H]3O[C@@H]5CO[C@@H](c6cccs6)O[C@H]5[C@H](O)[C@H]3O)[C@H]3COC(=O)[C@H]23)OCO4)cc(OC)c1O` [Teniposide] had a growth reduction of 100%.

Compound `CCN1CCN(Cc2ccc(-c3cc4c(N[C@H](C)c5ccccc5)ncnc4[nH]3)cc2)CC1` registered a growth reduction of 100%.

`C#C[C@]1(O)CC[C@H]2[C@@H]3CCc4cc(OC5CCCC5)ccc4[C@H]3CC[C@@]21C` [Quinestrol] yielded a growth reduction of 99%.

`C#C[C@]1(O)CC[C@H]2[C@@H]3CCc4cc(O)ccc4[C@H]3CC[C@@]21C` [Ethynyl Estradiol] displayed a growth reduction of 100%.

In the case of `CCCCc1oc2ccc(NS(C)(=O)=O)cc2c1C(=O)c1ccc(OCCCN(CCCC)CCCC)cc1` [Dronedarone], the growth reduction was 100%.
